Test results reported in PubChem BioAssay (NCI).
Compounds without any hit were thinned out: in the full panel of roughly 83,000, 20% have a hit.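 Note: values are percent growth. 100 is the growth of untreated cells, values between 100 and 0 indicate rising inhibition; between -100 and 0 indicates cell death.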 Active and inactive are the calls of the source. The calls were made as follows: active = growth percent below 10; inactive = the rest.

What was measured:
Assay in all cases: NCI-60 one-dose screen, 48 h (100 = growth as untreated, 0 = no growth, -100 = all killed)
[1] = system: EKVX NSCLC; conditions: 10 µM unless noted
[2] = system: SN12C renal; conditions: 10 µM unless noted
[3] = system: UO-31 renal; conditions: 10 µM unless noted
[4] = system: TK-10 renal; conditions: 10 µM unless noted
[5] = system: ACHN renal; conditions: 10 µM unless noted
[6] = system: CAKI-1 renal; conditions: 10 µM unless noted
[7] = system: A498 renal; conditions: 10 µM unless noted
[8] = system: SR leukemia; conditions: 10 µM unless noted
[9] = system: RPMI-8226 leukemia; conditions: 10 µM unless noted
[10] = system: OVCAR-8 ovarian; conditions: 10 µM unless noted
[11] = system: OVCAR-5 ovarian; conditions: 10 µM unless noted
[12] = system: OVCAR-4 ovarian; conditions: 10 µM
[13] = system: SK-OV-3 ovarian; conditions: 10 µM unless noted
[14] = system: IGROV1 ovarian; conditions: 10 µM unless noted
[15] = system: OVCAR-3 ovarian; conditions: 10 µM unless noted
[16] = system: HS 578T breast; conditions: 10 µM unless noted
[17] = system: NCI/ADR-RES ovarian; conditions: 10 µM unless noted
[18] = system: CCRF-CEM leukemia; conditions: 10 µM unless noted
[19] = system: MOLT-4 leukemia; conditions: 10 µM unless noted

Measured: growth

COCCCNc1nc(NC(=O)c2cc(Br)cc(C(F)(F)F)c2)cc(-c2cccnc2)n1
inactive: [1] 96% | [2] 89.1% | [3] 60.6% | [4] 95.8% | [5] 87.4% | [6] 81.4% | [7] 76.2% | [8] 83.4% | [9] 65.6% | [10] 87.5% | [11] 100% | [12] 92.3% | [13] 92.2% | [14] 91.3% | [15] 109% | [16] 83% | [17] 99.5%

Cn1c(=O)c(C#N)c(-c2ccco2)n2c(S(=O)(=O)Cc3ccccc3)nnc12
inactive: [1] 99.7% | [2] 110% | [3] 41.4% | [4] 78.3% | [6] 82.4% | [7] 84.8% | [18] 77.4% | [19] 102% | [8] 65.3% | [9] 80.4% | [10] 48.9% | [11] 99.3% | [12] 81.9% | [13] 111% | [15] 103% | [16] 124% | [17] 90.4%

COc1ccc(-c2cc(-c3ccc(Cl)cc3)nc(NCCCCNc3ccnc4cc(Cl)ccc34)n2)cc1
active: [7] 3.15% | [18] 7.63% | [19] 3.22% | [8] 9.44% | [10] -23.3%
inactive: [1] 77.3% | [2] 77.1% | [3] 35.5% | [4] 107% | [5] 91.8% | [6] 64.3% | [9] 23.8% | [11] 96.2% | [12] 73.3% | [14] 60.8% | [15] 96% | [16] 81.5% | [17] 72.2%

Clc1ccc(/C=N/Nc2nc3ccccc3s2)c(Cl)c1
inactive: [1] 66.9% | [2] 95.3% | [3] 68.2% | [4] 95.4% | [5] 82.8% | [6] 82% | [7] 81.6% | [18] 80.5% | [19] 98.4% | [8] 91% | [9] 91.2% | [10] 79.3% | [11] 103% | [13] 74% | [14] 67% | [16] 84.8% | [17] 89.7%

CC[C@@H]1NC(=O)[C@@H]2CCCCN2C(=O)[C@@H]2CCCN2C(=O)[C@@H](NC(=O)[C@H](Cc2cc(F)cc(F)c2)NC(=O)Nc2ccc(C3CC3)cc2F)[C@H](C)OC(=O)[C@@H]2C[C@@H](C)CN2C1=O
inactive: [1] 20.4% | [2] 12% | [3] 11.2% | [4] 34% | [5] 12.1% | [18] 40.5% | [19] 17% | [8] 15.1% | [9] 12.8% | [10] 13.2% | [14] 28.5% | [16] 20.6% | [17] 14%
active: [6] 9.54% | [7] -5.62% | [11] -1.92% | [12] 7.84% | [15] 6.44%

COc1ccc(C2CC(c3cc(OC)c(OC)c(OC)c3)=NN2C(C)=O)cc1OCC(=O)Nc1nc2ccc(C(F)(F)F)cc2s1 (stereo not drawn)
inactive: [2] 63% | [3] 39.5% | [5] 40.4% | [7] 54.1% | [18] 72.5% | [19] 60% | [8] 63.4% | [9] 42% | [10] 62.3% | [11] 117% | [12] 69.5% | [13] 97% | [15] 67.1% | [16] 26.4% | [17] 63%

CN(C)Cc1ccc[nH]1
inactive: [1] 90.4% | [2] 70.4% | [3] 88.9% | [4] 131% | [5] 101% | [6] 81.8% | [7] 76.8% | [18] 118% | [19] 107% | [8] 102% | [10] 95.1% | [11] 76.3% | [12] 109% | [13] 106% | [15] 99.5% | [16] 113% | [17] 77.9%

C[n+]1cccc(NC(=O)c2ccc3ccc4ccc(C(=O)Nc5ccc[n+](C)c5)nc4c3n2)c1
active: [2] -14.8% | [13] 8.34%
inactive: [1] 68.1% | [3] 65.4% | [4] 94.2% | [5] 41.8% | [6] 52.3% | [7] 95.3% | [18] 71.1% | [19] 71.5% | [8] 75% | [9] 61.5% | [10] 62.5% | [11] 79.5% | [14] 32.3% | [15] 62.4% | [16] 74.7% | [17] 101%

C=C(C)[C@@H]1CC[C@]2(C(=O)OC)CC[C@]3(C)[C@H](CC[C@@H]4[C@@]5(C)CC/C(=N\OCCC(=NCCC#N)NOCCC#N)C(C)(C)[C@@H]5CC[C@]43C)[C@@H]12
inactive: [1] 53.1% [100 µM] | [3] 19% [100 µM] | [4] 37.9% [100 µM] | [6] 18.5% [100 µM] | [10] 13.2% [100 µM] | [11] 50.6% [100 µM] | [13] 34.6% [100 µM] | [14] 18.8% [100 µM] | [16] 24.3% [100 µM] | [17] 17.1% [100 µM]
active: [2] -71.9% [100 µM] | [7] -0.384% [100 µM] | [18] 7.42% [100 µM] | [8] 1.86% [100 µM] | [9] 3.28% [100 µM] | [15] -34.5% [100 µM]

Cc1nc(-c2ccccc2)sc1CC#N
inactive: [1] 101% | [2] 103% | [3] 106% | [4] 79.4% | [6] 97.6% | [7] 85.6% | [18] 102% | [19] 93.5% | [8] 91.6% | [9] 109% | [10] 108% | [11] 105% | [12] 113% | [13] 108% | [14] 102% | [15] 116% | [17] 109%

O=C1NC(=O)c2cc([N+](=O)[O-])cc3cccc1c23
inactive: [1] 94.2% | [2] 98.1% | [3] 66.4% | [4] 107% | [5] 103% | [6] 84.8% | [7] 87.1% | [18] 89.8% | [19] 115% | [8] 114% | [9] 94.2% | [10] 85.4% | [11] 109% | [12] 95.7% | [13] 106% | [15] 112% | [16] 106% | [17] 95.9%

CC1(C)CC(=O)c2c(ccc(C(=O)C[C@@H](N)CO)c2N)O1
inactive: [1] 80.7% | [2] 14.8% | [3] 25.1% | [4] 61.4% | [5] 36.3% | [18] 13% | [19] 21% | [8] 14.7% | [11] 49.8% | [12] 71.1% | [14] 12.9% | [16] 84.7% | [17] 35%
active: [6] 4.82% | [7] -70.4% | [9] 0.0254% | [10] 7.69% | [15] 0.385%

O=[N+]([O-])c1cccc(/C=C/c2ccc3ccccc3n2)c1
inactive: [2] 83% | [3] 76.6% | [4] 64.4% | [5] 53% | [7] 125% | [18] 82.1% | [19] 75.3% | [8] 78.2% | [9] 90.7% | [10] 57.1% | [11] 130% | [12] 38.9% | [13] 70.8% | [14] 79.9% | [15] 88.5% | [17] 71.2%

COc1ccc2nc3cc(Cl)ccc3c(Nc3ccc(O)cc3)c2c1
active: [19] 9.49% | [8] -22.2%
inactive: [1] 94.5% | [2] 67.2% | [3] 62.1% | [4] 88% | [5] 66.6% | [7] 57.2% | [18] 23.9% | [9] 68.6% | [10] 68.5% | [11] 104% | [12] 90.4% | [13] 93.3% | [14] 71.3% | [15] 83% | [16] 76.2% | [17] 71.2%

O=C(Nc1cc(-c2cccnc2)nc(NCCCN2CCOCC2)n1)c1cc(Br)cc(C(F)(F)F)c1
active: [8] 4.25%
inactive: [1] 77.4% | [2] 67.2% | [3] 42% | [4] 65.4% | [6] 61.8% | [7] 53.7% | [18] 42.8% | [19] 45.1% | [9] 30.2% | [10] 58.6% | [11] 81.4% | [12] 62.2% | [13] 92.3% | [14] 63.1% | [15] 79.9% | [16] 54% | [17] 56.6%
